The values below come from PubChem BioAssay (NCATS).

Records with an inconclusive call do not appear. A call without a number means that no potency is given here. The source made the active and inactive calls. The call rests on the fitted dose curve; in most records, active means well fitted inhibition curve with a large enough effect; inconclusive means small, poorly fitted or top-dose-only effect; inactive means flat fitted curve, though single readings scatter.

Sequence of Ubiquitin carboxyl-terminal hydrolase 1 (Homo sapiens) (O94782 whole entry, looked up): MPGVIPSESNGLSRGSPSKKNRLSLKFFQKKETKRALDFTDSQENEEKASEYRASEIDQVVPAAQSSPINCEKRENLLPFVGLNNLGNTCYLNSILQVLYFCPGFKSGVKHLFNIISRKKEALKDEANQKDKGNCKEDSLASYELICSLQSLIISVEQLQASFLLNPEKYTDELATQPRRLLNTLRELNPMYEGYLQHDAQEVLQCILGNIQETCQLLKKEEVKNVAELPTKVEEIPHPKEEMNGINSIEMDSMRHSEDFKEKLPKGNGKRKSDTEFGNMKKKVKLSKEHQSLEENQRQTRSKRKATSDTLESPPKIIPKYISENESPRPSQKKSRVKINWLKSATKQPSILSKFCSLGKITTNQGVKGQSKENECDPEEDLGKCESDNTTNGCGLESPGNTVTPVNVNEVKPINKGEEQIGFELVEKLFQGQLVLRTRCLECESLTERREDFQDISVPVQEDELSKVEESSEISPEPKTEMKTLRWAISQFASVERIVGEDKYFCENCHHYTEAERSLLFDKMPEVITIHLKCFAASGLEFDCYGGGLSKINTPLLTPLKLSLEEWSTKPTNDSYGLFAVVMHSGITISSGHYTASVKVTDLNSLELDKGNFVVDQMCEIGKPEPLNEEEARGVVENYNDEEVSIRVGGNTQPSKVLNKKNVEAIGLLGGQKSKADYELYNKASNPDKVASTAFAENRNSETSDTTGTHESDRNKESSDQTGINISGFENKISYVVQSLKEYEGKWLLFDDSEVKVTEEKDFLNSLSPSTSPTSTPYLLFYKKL

For this assay, the target named is Ubiquitin carboxyl-terminal hydrolase 1 (Homo sapiens) (UniProt O94782). The experiment in a line: Inhibitors of USP1/UAF1: Pilot qHTS (AID 504865).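 Further: rhodamine fluorescence freed from ubiquitin-rhodamine substrate followed over time; top concentration of the series differs between compounds; nearly all actives have a fitted effect of over 35% in size.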 To be noted: purified USP1/UAF1, Ub-rhodamine cleavage fluorescence; series mostly up to 114 µM. The procedure, abridged:
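Enzyme-free wells gave the negative control, while test wells held 1nM USP1/UAF1 preincubated with compound for 15 min at room temperature. Ub-Rho at 150nM final started the reaction, and fluorescence at 480/540 nm was recorded kinetically.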
(Quantitative high-throughput screening tests each substance at several concentrations.)
Take `COC(=O)C1OC(=O)C2OC23[C@]2(C)C(OC(C)=O)CC4C(C)(C)C(=O)CC[C@]4(C)C2CC[C@@]13C` (stereo partly drawn): the Potency result was “inactive”. With `O=C(O)C(S)[C@@H](S)C(=O)O` (stereo partly drawn) the entry was “inactive”; with `O=c1c(-c2ccc(O)cc2)coc2c(C3OC(CO)C(O)C(O)C3O)c(O)ccc12` (stereo not drawn), “inactive”. With `COC(=O)c1c(C)cc(O)cc1O`, the Potency result is “inactive”. `Cc1cc(=O)oc2cc(O)c(O)cc12`: the Potency entry is “inactive”. Regarding `O=C(O)c1cc2ccccc2[nH]1`, the Potency entry was “inactive”. With `COC(=O)CC1[C@@]2(C)C[C@]34OC5(C)OC6(C7CC(=O)OC(c8ccoc8)[C@]7(C)CCC6(O5)[C@]13C)C(OC(C)=O)[C@]4(OC(C)=O)C2OC(C)=O` (stereo partly drawn) the entry was “inactive”; with `Nc1ncnc2c1[nH]c(=O)n2C1CC(O)C(CO)O1` (stereo not drawn), “inactive”.

Turning to `O=C(O)/C=C/C=C/c1ccccc1`, the Potency result was “inactive”. With `CC1CC2C3CCC4=CC(=O)C=C[C@@]4(C)[C@]3(F)C(O)C[C@]2(C)[C@]1(O)C(=O)COP(=O)(O)O` (stereo partly drawn) the entry was “inactive”; with `CCC1OC(=O)C(C)[C@@H](O[C@H]2C[C@@](C)(OC)C(O)C(C)O2)C(C)[C@@H](O[C@@H]2OC(C)CC(N(C)C)C2O)[C@@](C)(O)CC(C)C2NC(COCCOC)O[C@H](C2C)[C@@]1(C)O` (stereo partly drawn), “inactive”; with `CC1O[C@@H](O[C@@H]2C(O)C[C@H](O[C@@H]3C(O)C[C@@H](OC4CC[C@@]5(C)C6CC[C@]7(C)C(C8=CC(=O)OC8)CC[C@@]7(O)C6CC[C@@H]5C4)OC3C)OC2C)CC(O)[C@H]1O` (stereo partly drawn), “inactive”. As for `NC1C(O)OC(CO)[C@@H](O)[C@@H]1O[C@H]1O[C@@H](C(=O)O)C(O)C(O)C1O` (stereo partly drawn), the Potency entry is “inactive”.
